Assay [1] concerns the target 6-phosphogluconate dehydrogenase, decarboxylating (Homo sapiens) (UniProt P52209). The assay is described as follows: inhibition of human phosphogluconate dehydrogenase – biochemical, recombinant enzyme, NADPH absorbance, primary screen (AID 1159550). Particulars: recombinant 6PGD, NADPH absorbance 341 nm; at 10 µM; stronger effect = higher value.
In assay [2] the target is Mitogen-activated protein kinase 7 (Homo sapiens) (UniProt Q13164). The assay is described as follows: Gal4-ERK5 driven luciferase induction – cell-based, HTS, primary screen (AID 1508626;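 active = luciferase signal above three times the same-plate solvent-only control wells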;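 also: luciferase driven by Gal4-ERK5 fusion binding five Gal4 sites before minimal TATA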). Particulars: HeLa Gal4-ERK5 transactivation, 18 h, at 5 µM, stronger effect = higher value.
Sequence of Mitogen-activated protein kinase 7 (Homo sapiens) (Q13164 whole entry, looked up, the tested form may be a part): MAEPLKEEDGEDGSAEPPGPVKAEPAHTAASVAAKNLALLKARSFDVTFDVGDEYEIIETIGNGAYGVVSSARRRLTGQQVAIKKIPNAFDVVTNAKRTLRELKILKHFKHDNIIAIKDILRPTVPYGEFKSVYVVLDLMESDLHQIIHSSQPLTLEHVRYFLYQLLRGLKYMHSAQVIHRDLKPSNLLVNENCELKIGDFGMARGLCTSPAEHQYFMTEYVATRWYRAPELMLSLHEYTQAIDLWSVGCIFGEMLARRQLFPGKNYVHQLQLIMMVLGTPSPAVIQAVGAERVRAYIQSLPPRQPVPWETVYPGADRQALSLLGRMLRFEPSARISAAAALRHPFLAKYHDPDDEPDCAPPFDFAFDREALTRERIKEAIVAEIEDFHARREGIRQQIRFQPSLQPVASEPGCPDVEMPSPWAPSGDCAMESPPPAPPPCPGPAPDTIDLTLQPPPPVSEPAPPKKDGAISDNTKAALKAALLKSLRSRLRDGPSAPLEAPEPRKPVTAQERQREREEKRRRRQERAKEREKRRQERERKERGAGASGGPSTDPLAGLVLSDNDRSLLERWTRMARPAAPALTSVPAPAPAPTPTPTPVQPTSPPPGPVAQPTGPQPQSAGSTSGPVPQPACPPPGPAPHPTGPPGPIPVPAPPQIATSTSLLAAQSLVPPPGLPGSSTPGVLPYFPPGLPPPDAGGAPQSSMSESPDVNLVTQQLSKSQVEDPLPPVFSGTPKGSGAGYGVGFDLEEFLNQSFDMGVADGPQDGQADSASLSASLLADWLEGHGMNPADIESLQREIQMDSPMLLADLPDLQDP
Assay [3] has as its target ATP-dependent translocase ABCB1 (Homo sapiens) (UniProt P08183). The assay is described as follows: P-glycoprotein substrate transport blockade – cell-based (AID 377; in the data active = fluorescence slope change above about 50%). To be noted: MDR1-expressing cells, fluorescent substrate accumulation slope; stronger effect = higher value; concentration not given here.
Assay [4] can be described thus: compounds altering viability of human ES cells (AID 493140; call rule not given here;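 also: cells exposed to compounds for four days before counting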). To be noted: human embryonic stem cell survival screen; stronger effect = higher value.
Assay [5] can be described thus: P. berghei load reduction in hepatocytes – cell-based, HepG2, luciferase luminescence, HepG2 viability, primary screen (AID 624349; in the data active = parasite load remaining mostly below about 12%, no sharp cut-off; inactive = mostly above about 10%;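 also: 100% = mean of DMSO negative control wells on the same plate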). Particulars: P. berghei liver stage in HepG2, luciferase luminescence, concentration not given here; parasite load remaining: stronger effect = lower value; viability: measured here: HepG2 viability without parasites.
A short description of assay [6]: blockers of polyQ-driven CASP3 activation – cell-based (AID 1583). Particulars: polyglutamine-induced caspase-3 activation, cell assay; stronger effect = higher value;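 tested at 10 µM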.
A short description of assay [7]: yeast 75Q aggregation reduction – 75Q-TubU reporter (AID 1593). Particulars: Yeast 75Q polyglutamine aggregation reporter.
The nature of assay [8]: restoration of touch response, mutant HTT neurons – whole organism, C. elegans mechanosensory neurons, N-terminal huntingtin (AID 1599). Particulars: C. elegans polyQ-huntingtin mechanosensory neurons, stronger effect = higher value.
Assay [9] is described as follows: blockers of cytochrome c efflux from mitochondria – biochemical, purified mitochondria (AID 1603).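 Also: mouse liver mitochondria challenged with calcium chloride; signal normalized to the plate average as 100%.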 To be noted: stronger effect = lower value.
Assay [10] in a line: polyglutamine aggregate formation blockers (AID 1604). Particulars: polyglutamine-induced protein aggregation inhibition assay; stronger effect = higher value; tested at 2.5 µM.
Assay [11] is described as follows: glutamate transport activators, MN-1 cells, MN-1 cell line (AID 1612).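 Also: tested at 1 µM final; 0% = mean of DMSO vehicle wells on each plate; positive means more glutamate uptake than control and negative means less.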 To be noted: MN-1 motor neuron cells, stronger effect = higher value.
Assay [12] can be described thus: GFP-Q80 aggregate reduction, neuronal-like cells, cell-based, NGF-treated PC12, GFPQ80 (AID 1614).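 Also: lower means fewer inclusions and 0 means no inclusions at all.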 To be noted: PC12 NGF-treated GFP-polyQ80 inclusion reduction.
Assay [13] is described as follows: 75Q-TubH aggregate inhibition, S. cerevisiae, yeast (AID 1616). To be noted: S. cerevisiae 75Q-TubH polyglutamine aggregation suppression; stronger effect = higher value.
A short description of assay [14]: viability loss with induced miR-34 in A549 – imaging, A549 dox-inducible miR-34, nuclei and caspase counts, primary screen (AID 1347080;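 active = compounds whose cell count with miR-34 switched on is under 0.7 times the count with it off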). To be noted: A549 miR-34 inducible, Hoechst nuclei count, 48 h.
Assay [15] concerns the target NAD(+) hydrolase SARM1 (Homo sapiens) (UniProt Q6SZW1). Put plainly: blocking NAD cleavage by SARM1 SAM-TIR – cell lysate, NAD-Glo luminescence (AID 1508614;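 active = compound whose remaining NAD level is above about 45 nM, limit read from the data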;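 also: higher remaining NAD means stronger inhibition of SARM1 NADase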). Particulars: SAM-TIR HEK293T lysate NADase, at 1 µM, stronger effect = higher value.
The target of assay [16] is Calcium-dependent protein kinase 1 (Plasmodium falciparum (isolate 3D7)) (UniProt P62344). Put plainly: PfCDPK1 kinase inhibitors, biochemical, TCAMS library (AID 1159585; cut-off not given, nearly all actives have IC50 up to about 0.98 µM;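 also: inhibitors leave more ATP so luminescence rises with inhibition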). To be noted: recombinant PfCDPK1, Kinase-Glo ATP depletion luminescence.
Sequence of Calcium-dependent protein kinase 1 (Plasmodium falciparum (isolate 3D7)) (P62344 whole entry, looked up): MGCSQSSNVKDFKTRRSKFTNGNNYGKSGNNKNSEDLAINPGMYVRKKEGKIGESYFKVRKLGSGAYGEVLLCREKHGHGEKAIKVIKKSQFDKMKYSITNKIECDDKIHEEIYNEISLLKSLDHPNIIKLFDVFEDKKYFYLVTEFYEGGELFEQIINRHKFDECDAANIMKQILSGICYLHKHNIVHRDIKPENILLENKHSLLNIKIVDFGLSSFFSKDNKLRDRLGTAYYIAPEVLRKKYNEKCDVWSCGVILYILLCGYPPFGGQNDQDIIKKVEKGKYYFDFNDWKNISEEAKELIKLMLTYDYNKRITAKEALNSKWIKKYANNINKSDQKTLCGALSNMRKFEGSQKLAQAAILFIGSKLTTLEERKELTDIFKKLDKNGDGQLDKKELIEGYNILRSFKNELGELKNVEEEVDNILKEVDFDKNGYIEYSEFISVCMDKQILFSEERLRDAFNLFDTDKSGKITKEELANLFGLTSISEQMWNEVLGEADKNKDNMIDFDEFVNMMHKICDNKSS
For assay [17], the target named is Plasmodium falciparum protein kinase 6 (PK6, PF3D7_1337100) (UniProt Q8IDW1). The assay is described as follows: PfPK6 kinase inhibitors, biochemical, TCAMS library (AID 1159586; call rule not given here). To be noted: recombinant PfPK6, Kinase-Glo ATP depletion luminescence.
Sequence of Plasmodium falciparum protein kinase 6 (PK6, PF3D7_1337100) (Q8IDW1 1-305): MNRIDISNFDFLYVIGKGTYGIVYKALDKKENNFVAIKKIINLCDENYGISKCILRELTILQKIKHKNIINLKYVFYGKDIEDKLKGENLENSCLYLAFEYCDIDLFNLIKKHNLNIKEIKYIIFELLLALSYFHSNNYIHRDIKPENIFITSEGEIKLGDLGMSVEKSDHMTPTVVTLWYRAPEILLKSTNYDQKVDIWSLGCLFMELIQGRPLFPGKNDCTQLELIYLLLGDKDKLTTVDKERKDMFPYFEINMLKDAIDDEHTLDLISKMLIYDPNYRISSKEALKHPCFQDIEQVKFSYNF
In assay [18] the target is Protein kinase 7 (PK7), Plasmodium falciparum 3D7 (PF3D7_0213400) (UniProt Q7YTF7). The assay is described as follows: inhibition of Plasmodium PK7 catalytic activity – biochemical, TCAMS antimalarial set, Kinase-Glo luminescence (AID 1159587; call rule not given here). To be noted: recombinant PfPK7, Kinase-Glo ATP depletion luminescence.
Sequence of Protein kinase 7 (PK7), Plasmodium falciparum 3D7 (PF3D7_0213400) (Q7YTF7 1-343): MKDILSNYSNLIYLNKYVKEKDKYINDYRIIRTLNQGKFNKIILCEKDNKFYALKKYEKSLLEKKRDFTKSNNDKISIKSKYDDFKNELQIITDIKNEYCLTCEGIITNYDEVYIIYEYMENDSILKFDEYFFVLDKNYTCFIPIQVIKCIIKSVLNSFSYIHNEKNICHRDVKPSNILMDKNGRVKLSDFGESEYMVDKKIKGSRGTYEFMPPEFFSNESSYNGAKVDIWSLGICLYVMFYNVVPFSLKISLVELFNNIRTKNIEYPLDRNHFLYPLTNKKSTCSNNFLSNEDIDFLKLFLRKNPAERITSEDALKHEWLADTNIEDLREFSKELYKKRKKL
Assay [19] deals with Calcium-dependent protein kinase 4 (Plasmodium falciparum (isolate 3D7)) (UniProt Q8IBS5). The assay is described as follows: PfCDPK4 kinase inhibitors, biochemical, TCAMS library (AID 1159588; cut-off not given, nearly all actives have IC50 up to about 0.91 µM). Particulars: recombinant PfCDPK4, Kinase-Glo ATP depletion luminescence.
Sequence of Calcium-dependent protein kinase 4 (Plasmodium falciparum (isolate 3D7)) (Q8IBS5 whole entry, looked up): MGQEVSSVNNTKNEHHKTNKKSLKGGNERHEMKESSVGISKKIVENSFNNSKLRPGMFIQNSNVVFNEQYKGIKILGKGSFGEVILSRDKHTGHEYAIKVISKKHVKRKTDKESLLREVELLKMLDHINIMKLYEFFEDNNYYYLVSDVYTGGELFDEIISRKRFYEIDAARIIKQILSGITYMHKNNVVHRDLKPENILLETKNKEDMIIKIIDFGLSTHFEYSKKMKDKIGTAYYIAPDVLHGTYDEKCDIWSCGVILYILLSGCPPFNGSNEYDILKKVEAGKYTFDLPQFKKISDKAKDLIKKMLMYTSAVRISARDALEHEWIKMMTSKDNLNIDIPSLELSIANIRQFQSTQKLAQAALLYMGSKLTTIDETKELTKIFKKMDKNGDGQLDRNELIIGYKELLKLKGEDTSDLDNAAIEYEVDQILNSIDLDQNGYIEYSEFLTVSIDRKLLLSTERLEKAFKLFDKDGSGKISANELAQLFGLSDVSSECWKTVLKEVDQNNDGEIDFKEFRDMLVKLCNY
Setting [20] is: measured here: relative caspase fold change +Dox/-Dox.
The mark [21] stands for this setting: measured here: total cells with miR-34 induction, stronger effect = lower value.
Setting [22] is: measured here: total cells without miR-34 induction.

“And” between values parts separate entries of the source, which are not always exact repeats. Equal values may be shown once. Inconclusive results are not listed. For some of these results: Measured potencies and affinities stand elsewhere. The source made the active and inactive calls.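 The calls were made as follows, unless noted: active = at least 20% inhibition of 6-phosphogluconate dehydrogenase activity; inactive = the rest.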

Sequence of ATP-dependent translocase ABCB1 (Homo sapiens) (P08183 whole entry, looked up): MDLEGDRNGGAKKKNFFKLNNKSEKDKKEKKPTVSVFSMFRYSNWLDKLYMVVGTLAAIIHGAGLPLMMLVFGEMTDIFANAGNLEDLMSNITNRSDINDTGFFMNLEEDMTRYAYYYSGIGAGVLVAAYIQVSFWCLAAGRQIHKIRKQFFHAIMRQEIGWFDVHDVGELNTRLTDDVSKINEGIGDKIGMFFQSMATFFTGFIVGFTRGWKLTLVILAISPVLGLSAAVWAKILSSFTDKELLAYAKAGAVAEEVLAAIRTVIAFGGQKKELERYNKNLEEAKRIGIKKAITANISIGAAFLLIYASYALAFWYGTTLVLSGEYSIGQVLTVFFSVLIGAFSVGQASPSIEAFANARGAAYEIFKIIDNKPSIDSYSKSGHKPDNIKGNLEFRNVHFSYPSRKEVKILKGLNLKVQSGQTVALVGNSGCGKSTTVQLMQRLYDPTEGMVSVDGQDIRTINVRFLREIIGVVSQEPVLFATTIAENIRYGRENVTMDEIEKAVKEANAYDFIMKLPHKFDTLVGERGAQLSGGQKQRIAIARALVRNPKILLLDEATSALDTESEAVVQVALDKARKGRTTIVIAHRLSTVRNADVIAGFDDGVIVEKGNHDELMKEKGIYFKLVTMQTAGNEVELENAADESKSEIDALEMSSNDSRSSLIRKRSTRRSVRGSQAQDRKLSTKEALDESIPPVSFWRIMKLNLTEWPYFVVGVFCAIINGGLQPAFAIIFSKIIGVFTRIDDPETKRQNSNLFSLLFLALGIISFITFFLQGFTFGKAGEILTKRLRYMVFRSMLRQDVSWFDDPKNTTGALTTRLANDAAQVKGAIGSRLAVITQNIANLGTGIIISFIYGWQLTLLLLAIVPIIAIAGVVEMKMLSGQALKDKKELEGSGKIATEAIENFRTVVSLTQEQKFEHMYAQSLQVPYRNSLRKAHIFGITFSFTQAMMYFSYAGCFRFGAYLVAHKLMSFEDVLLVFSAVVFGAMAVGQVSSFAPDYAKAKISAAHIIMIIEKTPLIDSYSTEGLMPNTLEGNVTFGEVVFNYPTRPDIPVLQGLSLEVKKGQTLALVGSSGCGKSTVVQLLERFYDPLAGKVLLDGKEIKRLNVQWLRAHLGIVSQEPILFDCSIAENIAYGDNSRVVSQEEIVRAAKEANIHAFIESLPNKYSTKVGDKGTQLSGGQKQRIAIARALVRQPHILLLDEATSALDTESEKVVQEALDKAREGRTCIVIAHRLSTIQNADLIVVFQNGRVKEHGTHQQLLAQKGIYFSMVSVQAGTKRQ
Sequence of 6-phosphogluconate dehydrogenase, decarboxylating (Homo sapiens) (P52209 whole entry, looked up, the tested form may be a part): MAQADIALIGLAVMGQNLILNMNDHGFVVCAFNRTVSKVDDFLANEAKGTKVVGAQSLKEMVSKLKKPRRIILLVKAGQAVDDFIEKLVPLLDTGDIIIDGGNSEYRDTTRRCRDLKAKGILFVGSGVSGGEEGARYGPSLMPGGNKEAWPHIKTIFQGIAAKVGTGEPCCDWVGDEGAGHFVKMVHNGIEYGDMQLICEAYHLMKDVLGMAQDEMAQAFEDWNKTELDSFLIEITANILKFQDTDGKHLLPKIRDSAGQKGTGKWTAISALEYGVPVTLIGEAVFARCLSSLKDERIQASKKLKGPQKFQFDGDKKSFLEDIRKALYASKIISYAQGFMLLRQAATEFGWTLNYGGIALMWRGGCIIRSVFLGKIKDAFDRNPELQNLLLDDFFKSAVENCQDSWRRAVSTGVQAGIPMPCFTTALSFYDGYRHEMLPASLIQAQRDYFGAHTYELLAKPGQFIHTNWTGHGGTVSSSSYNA
Sequence of NAD(+) hydrolase SARM1 (Homo sapiens) (Q6SZW1 whole entry, looked up): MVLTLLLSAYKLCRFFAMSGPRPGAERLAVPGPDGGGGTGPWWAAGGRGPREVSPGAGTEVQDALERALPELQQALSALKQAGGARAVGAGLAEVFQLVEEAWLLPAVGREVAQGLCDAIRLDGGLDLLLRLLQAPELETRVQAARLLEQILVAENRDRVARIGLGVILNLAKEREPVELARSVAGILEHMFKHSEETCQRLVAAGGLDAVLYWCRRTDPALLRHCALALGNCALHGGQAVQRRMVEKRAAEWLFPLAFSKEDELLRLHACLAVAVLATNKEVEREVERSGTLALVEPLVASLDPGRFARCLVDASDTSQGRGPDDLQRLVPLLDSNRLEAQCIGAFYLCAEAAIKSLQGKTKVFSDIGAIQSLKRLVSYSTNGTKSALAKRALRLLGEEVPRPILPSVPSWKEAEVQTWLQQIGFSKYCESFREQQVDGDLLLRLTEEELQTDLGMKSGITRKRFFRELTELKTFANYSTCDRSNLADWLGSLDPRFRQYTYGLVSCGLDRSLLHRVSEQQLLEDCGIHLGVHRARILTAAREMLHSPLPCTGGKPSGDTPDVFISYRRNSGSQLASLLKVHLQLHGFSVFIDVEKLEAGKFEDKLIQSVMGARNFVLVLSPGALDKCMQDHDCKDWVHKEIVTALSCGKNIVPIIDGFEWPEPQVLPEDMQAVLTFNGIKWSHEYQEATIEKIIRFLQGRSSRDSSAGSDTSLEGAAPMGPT

Consider `C[C@H]1O[C@@H](O[C@H]2[C@@H](O)C[C@H](O[C@H]3[C@@H](O)C[C@H](O[C@H]4CC[C@@]5(C)[C@H](CC[C@@H]6[C@@H]5CC[C@]5(C)[C@@H](C7=CC(=O)OC7)[C@@H](O)C[C@]65O)C4)O[C@@H]3C)O[C@@H]2C)C[C@H](O)[C@@H]1O`, for which the inhibition in assay [1] is -2.27% (inactive). In addition, the luciferase signal in [2] was 16 AU (inactive).

In the case of `CC(=O)[O-].CC(=O)[O-].[Cd+2]`, the inhibition in assay [1] is 6.37% (inactive). Moreover, the luciferase signal in [2] was 740 AU (inactive).

As for `CN1Cc2c(ccc3c2OCO3)[C@@H]2[C@H]1c1cc3c(cc1C[C@@H]2O)OCO3`, the fluorescence slope change in assay [3] is 54.5% (active). The survival in [4] is 0.417 (inactive). Besides, in assay [5], the parasite load remaining was 92.6% (inactive) and the viability was 77.6%. Besides, the inhibition in [1] was 7.55% (inactive).

With `CC(C)CC(NC(=O)C(Cc1ccccc1)NC(=O)CNC(=O)CNC(=O)C(N)Cc1ccc(O)cc1)C(=O)O` (stereo unspecified), the figures for the inhibition in assay [6] and in [1] were -1.79% and 11% (inactive), respectively. The molecule also displayed a score in assay [7] of 1.42. In assay [8], this molecule showed a rescue above control of 3.43. The cytochrome c release ratio in assay [9] stood at 0.97. Also, in assay [10], the inhibition of aggregation came to 27.9%. In [11], this molecule had a glutamate uptake change of 12.5%. The inclusion score in assay [12] stood at 2. The molecule further displayed an aggregation suppression score in assay [13] of 1.27.

Take `CC(C)=CCC[C@]1(C)C=Cc2c(O)c3c(c(CC=C(C)C)c2O1)O[C@]12C(=C[C@@H]4C[C@H]1C(C)(C)O[C@@]2(C/C=C(/C)C(=O)O)C4=O)C3=O`: the inhibition in [1] is -17.6% (inactive). Further, the luciferase signal in [2] was 72 AU (inactive).

Consider `COc1cc2c(cc1O)C[C@H]1c3c(cc(O)c(OC)c3-2)CCN1C`, for which the fluorescence slope change in [3] is 14.6% (inactive). The parasite load remaining in assay [5] is 91.1% (inactive). Moreover, the viability in [5] was determined as 118%. Besides, the inhibition in assay [1] was 3.02% (inactive). The fold change was 0.885 (inactive) in assay [14] (stronger effect = lower value, cell number ratio, induced over uninduced) and 1.54 in assay [14] (setting [20]). Also, the results for the cell count in assay [14] (setting [21]) and in assay [14] (setting [22]) were 8000 and 9040, respectively. Further, in assay [2], the luciferase signal was 56 AU (inactive).

In the case of `C[C@@H]1CC[C@@]2(NC1)O[C@H]1C[C@H]3[C@@H]4CC=C5C[C@@H](O)CC[C@]5(C)[C@H]4CC[C@]3(C)[C@H]1[C@@H]2C`, the parasite load remaining in [5] is 86.7% (inactive). The viability in assay [5] stood at 95.9%. Besides, the inhibition in [1] is 11.8% (inactive). Also, the fold change in assay [14] (stronger effect = lower value) was 0.905 (inactive); in [14] (setting [20]), 1.06. Moreover, the cell count stood at 9310 in [14] (setting [21]) and 10300 in assay [14] (setting [22]). The luciferase signal in assay [2] is 48 AU (inactive).

As for `CC1CC(Cl)CCC1C(=O)OC(C)(C)C` (stereo unspecified), in assay [1], the inhibition is -3.82% (inactive). For the same molecule, the luciferase signal in assay [2] is 40 AU (inactive).

`C/C=C(\C)C(=O)O[C@H]1C[C@@H](OC(C)=O)[C@@]2(C(=O)OC)CO[C@H]3[C@@H](O)[C@@](C)([C@]45O[C@@]4(C)[C@H]4C[C@@H]5O[C@@H]5OC=C[C@@]54O)[C@H]4[C@]1(CO[C@]4(O)C(=O)OC)[C@@H]32`: the inhibition in [1] was 3.41% (inactive). In addition, the luciferase signal in [2] was 12 AU (inactive).

In the case of `C[C@@H]1[C@H](O)[C@@H](C)/C=C/C=C/CC/C=C/C=C/C=C/C=C/C(O[C@H]2O[C@H](C)[C@@H](O)[C@H](N)[C@@H]2O)CC2O[C@](O)(CC(O)C(O)CCC(O)CC(O)CC(O)CC(=O)O[C@H]1C)CC(O)C2C(=O)O` (stereo partly specified), in assay [1], the inhibition was 8.65% (inactive). The remaining NAD in [15] is 10 nM (inactive). In addition, the luciferase signal in assay [2] is 56 AU (inactive).

In the case of `COc1ccc(CC2c3cc(OC)c(OC)cc3CCN2C)cc1OC` (stereo unspecified), the fluorescence slope change in assay [3] is 206% (active). Further, the survival in [4] is 6.67 (inactive). Moreover, the parasite load remaining in assay [5] is 122% (inactive) and 66.2% (inactive). Moreover, in [5], the viability is 98.7% and 71.4%. In assay [1], the inhibition was -3.74% (inactive). In addition, the fold change in assay [14] (stronger effect = lower value) is 0.878 (inactive); in assay [14] (setting [20]) it was 1.5. Also, the cell count is 9520 in [14] (setting [21]) and 10800 in assay [14] (setting [22]).

As for `O=C(O)COc1cc(Cl)c(Cl)cc1Cl`, the inhibition in assay [1] was 6.47% (inactive). Also, in [2], the luciferase signal was 60 AU (inactive).

As to `COC(=O)COc1cc(Cl)c(Cl)cc1Cl`, in assay [1], the inhibition is -16.9% (inactive). Further, the luciferase signal in assay [2] is 92 AU (inactive).

As to `CC[C@H]1CN2CC[C@@H]1C[C@H]2[C@H](O)c1cc[n+]([O-])c2ccc(OC)cc12`, the result in assay [16], in assay [17], in assay [18] and in [19] was inactive.

Source of the values: PubChem BioAssay.
